In PubChem BioAssay (EPA / NIEHS) one finds outcome data, which are given here for ten compounds.

Activity calls are given as the source filed them. Rule for the calls: active = hit-call score of the fitted dose curve at least 0.9, where 1 is the maximum; inactive = score below 0.9.

This assay is described as follows: CCTE_Shafer_MEA_dev_firing_rate_mean: CCTE's Neural Network Formation Assay for Mean Firing Rate, Shafer Lab (AID 2284031). As to the method: CCTE_Shafer_MEA_dev assay is conducted using Axion Biosystems 48 well microelectrode array (MEA) plates and Maestro recording system. Each well of the MEA plate contains a grid of 16 microelectrodes embedded in the culture surface. Electrically active cells, such as neurons, can be cultured over the electrodes, and electrical activity in these cells can be recorded extracellularly. The spontaneous firing of neurons is captured from each electrode on a microsecond timescale providing both temporally and spatially precise data. […] The CCTE_Shafer_MEA_dev assay uses primary cultures of rat cortical neurons. Recordings are made on days post-plating 5, 7, 9 and 12. As these cultures mature over time, neural networks develop functional activity and form cohesive networks in which electrical activity can be highly coordinated. CCTE_Shafer_MEA_dev_firing_rate_mean is 1 of 19 assay components of the CCTE_Shafer_MEA_dev assay. It measures the frequency of spikes (action potential firings) as the total number of spikes divided by the length of the recording in a microelectrode array (MEA) using Axion Biosystems Maestro 768 channel amplifier with the AxIS adaptive spike detector. The firing rate is averaged across the active electrodes to report a well-mean value. To collapse across multiple recordings made on days post-plating 5, 7, 9 and 12, the trapezoidal area-under-the-curve of the component is calculated.Data from the assay component CCTE_Shafer_MEA_dev_firing_rate_mean was analyzed into 1 assay endpoint. This assay endpoint, CCTE_Shafer_MEA_dev_firing_rate_mean, was analyzed in the negative analysis fitting direction relative to DMSO as the negative control and baseline of activity. Using a type of functional reporter, gain or loss-of-signal activity can be used to understand electrical activity.
On the day prior to culture, each well was coated thoroughly with 150 uL of 0.05% polyethyleneimine (PEI, Sigma Cat P3143) in 50 mM HEPES (Sigma Cat H7523) at a pH of 8. The plate was incubated at 37C for one hour. PEI was rinsed out with 500 uL of sterile water three times. Plates were stored at 4C until the day of culture. This culture was plated at a seeding density of 1.5 x 10^5 cells/well on a 48-well MEA plate, prepared as described above. Cells were administered via a 25 uL media/laminin ([…]; Sigma Cat L2020-1MG) drop directly onto the microelectrode array, as adding the cells with the laminin results in better attachment than pre-coating with laminin. After 2 hours, an additional 475 uL of cortical media was added and the cells returned to the incubator. Exposure starts at day 0 of plating and is continued over twelve days of network development until the experiment is terminated. Cells are fed with fresh medium on DIV 5 and 9, following the recordings on those days. The entire volume of media in the well is exchanged and any vehicle or compound treatment is renewed. Complete details are found in OP-NHEERL/ISTD/SBB/TJS/2015-03-r0 (available on request, email shafer.tim@epa.gov). Measurement of the electrical activity is non-invasive, and recordings can be made from the same plate over multiple different days of the culture. In cortical neurons, this allows for the measurement of extracellular action potentials over the period during which networks form in the MEA plate.
Turning to `COc1ccc(-n2nc(C(F)F)cc2-c2ccc(S(C)=O)cc2)cc1` (stereo not given), the compound was classed as inactive.
Consider `CNCc1ccc(NC(=O)c2c[nH]c3c2C(=O)CCC3)cc1`, for which the outcome was inactive.
Turning to `CCC(C)(C)C(=O)O[C@H]1C[C@@H](C)C=C2C=C[C@H](C)[C@H](CC[C@@H]3C[C@@H](O)CC(=O)O3)[C@H]21`, the compound was classed as inactive.
Then `CC[C@H](C)C(=O)O[C@H]1C[C@@H](C)C=C2C=C[C@H](C)[C@H](CC[C@@H]3C[C@@H](O)CC(=O)O3)[C@H]21`, with “inactive”.
On to `O=P(OC(CCl)CCl)(OC(CCl)CCl)OC(CCl)CCl`, for which the outcome was inactive.
In the case of `NC(=O)NO`, the result was inactive.
Then `O=C1CCC(N2C(=O)c3ccccc3C2=O)C(=O)N1` (stereo not given), with “inactive”; and `CC[C@H]1OC(=O)[C@H](C)[C@@H](O[C@H]2C[C@@](C)(OC)[C@@H](O)[C@H](C)O2)[C@H](C)[C@@H](O[C@@H]2O[C@H](C)C[C@H](N(C)C)[C@H]2O)[C@](C)(O)C[C@@H](C)C(=O)[C@H](C)[C@@H](O)[C@]1(C)O`, with “inactive”.
As for `Cn1c(=O)c2c(ncn2C)n(C)c1=O`, the compound was called inactive.
In the case of `Nc1nc2ncc(CNc3ccc(C(=O)N[C@@H](CCC(=O)O)C(=O)O)cc3)nc2c(=O)[nH]1`, the outcome was inactive.
